In the library only some 19% were active in any assay of this set; here they are far more common.
TDP1 cell CPT: DT40-hTDP1 cell growth loss with CPT; AID 686979; chicken DT40 Tdp1-/-;hTDP1 cells + 20 nM CPT, ATP luminescence, 48 h; Potency, µM (top dose mostly 46.2 µM), actives largely listed as inhibitors; actives 12% (n = 420,000); note: nearly all actives have a fitted effect of over 55% in size
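Chicken DT40 Tdp1-/- cells complemented with human TDP1, 400 cells/well, exposed to compounds plus 20 nM camptothecin for at least 48 h at 37 C; viability read as ATP content by CellTiter-Glo luminescence.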
HT1080 IDH1KD tx: kills HT-1080 cells with IDH1 knockdown; HT-1080 IDH1 knockdown viability, ATP luminescence, 48 h; Potency, µM (titrated, usually from 46.1 µM), hits mostly cytotoxic; actives 2% (n = 360,000)
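% activity derives from luminescence (CellTiter-Glo), normalised to DMSO and no-cell wells. HT-1080-IDH1KD cells, 750/well, had 48 h compound exposure at 37 °C.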
TDP1 cell noCPT: qHTS for Inhibitors of human tyrosyl-DNA phosphodiesterase 1 (TDP1): qHTS in cells in absence of CPT; DT40 Tdp1-/- hTDP1 cells, no CPT, ATP luminescence, 48 h; Potency, µM (top dose mostly 46.2 µM), most hits filed as inhibitors; actives 15% (n = 420,000); AID 686978, 2013; note: nearly all actives have a fitted effect of over 55% in size
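Growth of hTDP1-complemented DT40 Tdp1-knockout cells is measured by ATP luminescence after at least 48 hr compound exposure at 37 °C, with DMSO substituting for the 20 nM CPT used in the parallel screen.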
ELG1 DNA repair: blocks ELG1-dependent DNA repair in HEK293T cells | HEK293T ELG1-luciferase reporter, luminescence, 16 h; DNA damage induced by 5-fluorouridine | Potency, µM (doses to about 46.1 µM), actives largely listed as inhibitors | actives 2.3% (n = 330,000) | AID 504467; note: nearly all actives have a fitted effect of over 55% in size
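Cells (2,000 per well) received 5-fluorouridine plus test compound or DMSO and were incubated 16 hr at 37 °C, 5% CO2. Luciferase activity was read by luminescence 30 min after ONE-Glo addition; signal suppression marked inhibition of damage-induced ELG1 function.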
IL1B secr inh: inflammasome signaling inhibition, IL-1 beta readout | THP-1 LPS/ATP IL-1B secretion, AlphaLISA, 16 h; active compounds read low | activity change, % at 57.5 µM | actives 4.7% (n = 360,000) | AID 743279; in the data active = activity change below about -50%; inconclusive = mostly about -30% to -49%
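Secreted IL-1B measured by AlphaLISA bead assay after 16 h compound exposure of THP-1 cells; compounds (final up to 57.5 uM) added 1 h before LPS (250 ng/mL) and ATP (1.25 mM) stimulation; lower signal means less secretion.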
HT1080NT lethal: kills 2HG-producing HT-1080-NT fibrosarcoma cells. Potency, µM (series often up to 46.1 µM), usual class: cytotoxic. HT-1080-NT fibrosarcoma viability, CellTiter-Glo ATP luminescence, 48 h. actives 1.6% (n = 360,000);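 note: NT is the 2HG producing partner of a matched IDH1 knockdown line; nearly all actives have a fitted effect of over 55% in size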
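Luminescent CellTiter-Glo readout after 48 hours of compound exposure at 37 degrees C defined viability of HT-1080-NT cells. Activity was normalized to DMSO wells and cell-free media wells; concentration-response curves were fitted and assigned curve classes.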
A number is an active result. Unless noted, calls come from the whole dose curve; as a rule, active = well fitted curve in the direction sought with a large enough effect; inconclusive = small, poorly fitted or top-dose-only effect, or another doubt; inactive = no such curve, though single readings can be large; an effect the other way counts as inactive or inconclusive.

For O=C(Nc1cccc(-c2csc(Nc3cccc(C(F)(F)F)c3)n2)c1)c1ccccc1 the results were TDP1 cell CPT inconclusive, HT1080 IDH1KD tx inconclusive, TDP1 cell noCPT inconclusive, ELG1 DNA repair 21µM, IL1B secr inh inactive and HT1080NT lethal inactive.
For CN(Cc1ccccc1)C(=O)c1ccc2nc([C@@H]3O[C@H](CO)[C@H](O)[C@H](O)[C@H]3O)[nH]c2c1 the results were TDP1 cell CPT inactive, HT1080 IDH1KD tx inactive, TDP1 cell noCPT inactive, IL1B secr inh inactive and HT1080NT lethal inactive.
For O=C(O)C1CCC(=O)N1C(=O)OCc1ccccc1 (stereo not given) the results were TDP1 cell CPT inactive, HT1080 IDH1KD tx inactive, TDP1 cell noCPT inconclusive, ELG1 DNA repair inconclusive, IL1B secr inh inactive and HT1080NT lethal inactive.
Cn1c(=O)[nH]c2cc(-c3noc(-c4ccc(C#N)cc4)n3)ccc21 was read as TDP1 cell CPT inactive and TDP1 cell noCPT inactive.
Screening CC(CC(=O)NCc1ccco1)S(=O)(=O)c1ccc2c(c1)CCN2C(=O)C1CC1 (stereo not given) returned TDP1 cell CPT 18µM, HT1080 IDH1KD tx inconclusive, TDP1 cell noCPT inconclusive, ELG1 DNA repair inactive, IL1B secr inh inactive and HT1080NT lethal inactive.
For Cc1cccc(N2CCN(C(=O)C3CCN(C(=O)c4cc5sccc5n4C)CC3)CC2C)c1 (stereo not given) the results were TDP1 cell CPT 13µM and TDP1 cell noCPT 5.2µM.
`COc1cc2c(cc1OC)C(C(=O)Nc1ccccc1N1CCN(C)CC1)C1c3ccccc3CCN1C2=O` (stereo not given) gave TDP1 cell CPT inconclusive, HT1080 IDH1KD tx inactive, TDP1 cell noCPT inactive, ELG1 DNA repair inactive, IL1B secr inh inconclusive and HT1080NT lethal inactive.
`ClCCn1cnc2c(SCc3ccccc3Cl)ncnc21` gave TDP1 cell CPT inconclusive, HT1080 IDH1KD tx inconclusive, TDP1 cell noCPT 0.82µM, IL1B secr inh -67 and HT1080NT lethal inactive.
`Cn1c(N)c(S(=O)(=O)NCc2ccc(F)cc2)c(=O)n(C)c1=O` gave TDP1 cell CPT inactive, HT1080 IDH1KD tx inactive, TDP1 cell noCPT inactive, ELG1 DNA repair inactive, IL1B secr inh inactive and HT1080NT lethal inactive.
`Cc1ccc(Cn2ccnc2SCC(=O)Nc2nc3ccccc3s2)cc1` gave TDP1 cell CPT inactive and TDP1 cell noCPT inactive.
Screening COc1ccc(-c2ccnc(-c3ccncc3)n2)cc1 returned TDP1 cell CPT inconclusive, HT1080 IDH1KD tx inactive, TDP1 cell noCPT 16µM, ELG1 DNA repair inactive, IL1B secr inh inactive and HT1080NT lethal inactive.
For Cc1cc(C(F)(F)F)nn1Cc1ccc(C(=O)NCc2ccco2)o1 the results were TDP1 cell CPT 16.4µM, HT1080 IDH1KD tx inconclusive, TDP1 cell noCPT 13µM, ELG1 DNA repair inconclusive, IL1B secr inh inactive and HT1080NT lethal inactive.
N#Cc1ccccc1Cn1c(=O)n(-c2ccccc2)c(=O)c2c3c(sc21)CCC3 was read as TDP1 cell CPT inactive and TDP1 cell noCPT inactive.
For Cc1cccc(N(CC(=O)Nc2ccc(Br)cc2)S(C)(=O)=O)c1C the results were TDP1 cell CPT inconclusive and TDP1 cell noCPT 20.6µM.
Screening O=C1/C(=C/c2cccnc2)Oc2cc(OS(=O)(=O)c3ccc(F)cc3)ccc21 returned TDP1 cell CPT 10.3µM, HT1080 IDH1KD tx inactive, TDP1 cell noCPT inconclusive, ELG1 DNA repair inactive, IL1B secr inh inactive and HT1080NT lethal inactive.
For N#Cc1cnn2c3c(cnc12)C(=O)N1CCc2ccccc2C1C3 (stereo not given) the results were TDP1 cell CPT inconclusive, HT1080 IDH1KD tx inactive, TDP1 cell noCPT inconclusive, ELG1 DNA repair inactive, IL1B secr inh inconclusive and HT1080NT lethal inactive.
`Cc1noc(/C=C/c2ccccc2F)c1S(=O)(=O)N1CCC(C(=O)N2CCN(C)CC2)CC1` gave TDP1 cell CPT inconclusive, HT1080 IDH1KD tx inconclusive, TDP1 cell noCPT inconclusive, ELG1 DNA repair inactive, IL1B secr inh inactive and HT1080NT lethal inconclusive.
For COc1ccc2c(c1OC)C(=O)N1N=C(c3ccc(Cl)cc3)CC21 (stereo not given) the results were TDP1 cell CPT inactive, HT1080 IDH1KD tx inactive, TDP1 cell noCPT inconclusive, ELG1 DNA repair inconclusive, IL1B secr inh -81.9 and HT1080NT lethal inactive.
Screening O=C(NCC1CCCC(CNC(=O)Nc2ccc(Cl)cn2)C1)Nc1ccc(Cl)cn1 (stereo not given) returned TDP1 cell CPT inconclusive, HT1080 IDH1KD tx inconclusive, TDP1 cell noCPT inconclusive, ELG1 DNA repair inconclusive, IL1B secr inh -83 and HT1080NT lethal inconclusive.
O=C(Nc1ccc(Cl)c([N+](=O)[O-])c1)c1ccc(NCCCN2CCOCC2)c([N+](=O)[O-])c1 was read as TDP1 cell CPT 2.31µM, HT1080 IDH1KD tx inactive, TDP1 cell noCPT 2.31µM, ELG1 DNA repair inactive, IL1B secr inh inactive and HT1080NT lethal inactive.
Screening CCOc1ccc(Oc2c(C)oc3cc(O)ccc3c2=O)cc1 returned TDP1 cell CPT inactive, HT1080 IDH1KD tx inactive, TDP1 cell noCPT inactive, ELG1 DNA repair inactive, IL1B secr inh inactive and HT1080NT lethal inactive.
`O=C(CSCc1cnn(-c2ccccc2)c1-n1cccc1)NCc1cccnc1` gave TDP1 cell CPT inconclusive, HT1080 IDH1KD tx inactive, TDP1 cell noCPT inconclusive, ELG1 DNA repair inactive, IL1B secr inh inactive and HT1080NT lethal inactive.
CC(=O)Nc1cnc(-c2cccc(C(=O)N3CCOCC3)c2)cn1 was read as TDP1 cell CPT inactive, HT1080 IDH1KD tx inactive, TDP1 cell noCPT inactive, IL1B secr inh inactive and HT1080NT lethal inactive.
Screening COc1ccc(OC)c(S(=O)(=O)NC(=O)C2(C)CCN2C(=O)Cc2ccc(Cl)cc2Cl)c1 (stereo not given) returned TDP1 cell CPT inactive, HT1080 IDH1KD tx inactive, TDP1 cell noCPT inactive, IL1B secr inh inactive and HT1080NT lethal inactive.
For CSc1ccc(CNc2ncc(-c3cccc([N+](=O)[O-])c3)n2C)cc1 the results were TDP1 cell CPT 16µM, HT1080 IDH1KD tx inactive, TDP1 cell noCPT 23µM, ELG1 DNA repair inactive, IL1B secr inh inconclusive and HT1080NT lethal inactive.
COc1cc(OC)cc(C(=O)OCC(=O)Nc2cccc(S(=O)(=O)NC3=NCCCCC3)c2)c1 was read as TDP1 cell CPT inconclusive, HT1080 IDH1KD tx inactive, TDP1 cell noCPT 21µM, ELG1 DNA repair inconclusive, IL1B secr inh inactive and HT1080NT lethal inactive.
For O=c1c(-c2ccc(F)cc2)nc2cncnc2n1Cc1ccc(F)cc1 the results were TDP1 cell CPT inactive and TDP1 cell noCPT inactive.
`O=C(O)C1CCN(c2nc(-c3ccccc3)c3cc(Br)ccc3n2)CC1` gave TDP1 cell CPT inactive, HT1080 IDH1KD tx inactive, TDP1 cell noCPT inconclusive, ELG1 DNA repair inactive, IL1B secr inh inactive and HT1080NT lethal inactive.
`C1=C(CN2CCOCC2)COc2c1cccc2OC[C@@H]1CNCCO1` gave TDP1 cell CPT inactive and TDP1 cell noCPT inactive.

High-throughput results deposited in PubChem BioAssay by National Center for Advancing Translational Sciences (NCATS).
